{
  "source": "PubChem BioAssay AID1246",
  "about": "(Columbia University Molecular Screening Center, 2008)",
  "note": "Screen size: about 120,000 compounds; about 840 (0.7%) were called active. The sample holds actives, similar compounds and a random draw of the others, so the mix is not that of the screen. A number with no mark means an inactive call.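 Rule for the calls: active = inhibition above the batch mean plus 3 SD, and confirmed as a hit on visual image review (cut at about 43% in these data); inconclusive = passes the inhibition cutoff but fails visual image review; inactive = the rest.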",
  "data": [
    {"experiment": "E-selectin induction blockers in HUVEC – imaging, immunofluorescence, high content, primary screen (AID 1246);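 note: 0% = TNF-stimulated DMSO wells and 100% = unstimulated control wells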", "settings": "HUVEC TNFa-induced E-selectin immunofluorescence, at 2 µM, stronger effect = higher value", "values": [
      {"smiles": "CCN(CC)Cc1cc(C(C)=O)ccc1O", "inhibition": "47.5% (active)"},
      {"smiles": "COc1ccc(Cn2c(=O)cc(C)[nH]c2=S)cc1", "inhibition": "5.51%"},
      {"smiles": "CC(=O)NCCC(=O)Nc1cc(S(=O)(=O)N2CCOCC2)ccc1N1CCOCC1", "inhibition": "-13.3%"},
      {"smiles": "C=CCn1c(=O)c2ccccc2n2c(SCC(=O)N3CCCc4ccccc43)nnc12", "inhibition": "80.1% (active)"},
      {"smiles": "N#CC1=C(N)Oc2[nH]c(=S)[nH]c(=O)c2C12C(=O)Nc1ccccc12", "note": "(stereo not drawn)", "inhibition": "-26.7%"},
      {"smiles": "COc1cccc(C(=O)N2CCCC(CCC(=O)NCc3ccc(F)c(F)c3)C2)c1", "note": "(stereo not drawn)", "inhibition": "-27.8%"},
      {"smiles": "O=C(CSc1nnc(-c2ccco2)n1Cc1ccccc1)NC(=O)NCc1ccco1", "inhibition": "-1.5%"},
      {"smiles": "O=C(CSc1nc2ccccc2c(=O)n1CCCO)N1CCc2ccccc21", "inhibition": "-7.95%"},
      {"smiles": "C=CCC(C(=O)c1ccccc1)[N+](C)(C)CC=C", "note": "(stereo not drawn)", "inhibition": "-21.6%"},
      {"smiles": "CCN(CC)c1ccc2c(Nc3ccccc3)c(C=O)c(=O)oc2c1", "inhibition": "-20.2%"},
      {"smiles": "COc1cccc(CNC(=O)c2n[nH]c3ccccc23)c1", "inhibition": "21.4%"},
      {"smiles": "C=CCN(CC=C)CCOc1ccccc1[N+](=O)[O-]", "inhibition": "-5.8%"},
      {"smiles": "O=C(Cc1cccs1)Nc1nnc(SCc2ccc(F)cc2)s1", "inhibition": "-12.5%"},
      {"smiles": "CCNC(=S)NNC(=O)C1CCN(Cc2ccccc2)CC1", "inhibition": "-1.82%"},
      {"smiles": "CCc1cc2c(NC3CCCC3)ncnc2s1", "inhibition": "-4.12%"},
      {"smiles": "Cc1ccc(OCC(=O)Nc2ccc(S(=O)(=O)Nc3ccccn3)cc2)cc1", "inhibition": "-18.7%"},
      {"smiles": "CSc1nc(C)cc(SC(C(C)=O)C(=O)Nc2ccccc2)n1", "note": "(stereo not drawn)", "inhibition": "-11.9%"},
      {"smiles": "CC(C)C(c1nnnn1CCc1ccccc1)N1CCN(C(=O)c2ccco2)CC1", "note": "(stereo not drawn)", "inhibition": "20.3%"},
      {"smiles": "O=C1/C(=C\\c2ccccc2Cl)SC(=S)N1CCC(=O)N1CCCc2ccccc21", "inhibition": "-3.4%"},
      {"smiles": "N/C(Cc1ccc([N+](=O)[O-])cc1)=N\\OC(=O)COc1ccc2ccccc2c1", "inhibition": "62.5% (active)"},
      {"smiles": "CC1CCCC(C)N1/N=C/c1ccccc1OC(F)F", "note": "(stereo not drawn)", "inhibition": "0.15%"},
      {"smiles": "COc1ccc(Sc2nc(-c3ccccc3)ncc2OC)cc1", "inhibition": "-16.9%"},
      {"smiles": "Cc1ccc(-c2csc3nnc(SCC(=O)NCc4ccco4)n23)cc1", "inhibition": "-6.76%"},
      {"smiles": "COc1cccc(C(=O)Oc2cc(C)[nH]c(=O)c2[N+](=O)[O-])c1", "inhibition": "21.9%"},
      {"smiles": "COc1ccc2c(c1OC)C(=O)OC2c1c(O)nc(SC)n(-c2ccccc2)c1=O", "note": "(stereo not drawn)", "inhibition": "95% (active)"},
      {"smiles": "CNC(=O)COC(=O)c1cc(-c2ccc(OC)cc2)nc2ccccc12", "inhibition": "-50.4%"},
      {"smiles": "CC(=O)C1(C)N(O)C(C)(C)C(c2cccs2)=[N+]1[O-]", "note": "(stereo not drawn)", "inhibition": "-15.7%"},
      {"smiles": "CCCC(C)C(=O)NCc1ccncc1", "note": "(stereo not drawn)", "inhibition": "0.76%"}
    ]}
  ]
}
